Data from the antibiotic and cytotoxicity screens of Wong et al. (2023).
About 500 (1.3%) of roughly 39,000 compounds were called active. The full list was thinned out, with actives kept by preference.

Test system: S. aureus RN4220
Assay: growth inhibition call (relative growth <= 0.2)
Conditions: 50 µM

| SMILES | growth inhibition call |
| --- | --- |
| COc1cccc2c1C(=O)c1c(O)c3c(c(O)c1C2=O)C[C@@](O)(C(C)=O)C[C@@H]3O[C@H]1C[C@H](N)[C@H](O)[C@H](C)O1 | active |
| C[C@H](CO)N1C[C@H](C)[C@@H](CN(C)C(=O)Nc2ccc(C(F)(F)F)cc2)Oc2c(NC(=O)Nc3ccccc3)cccc2C1=O | inactive |
| C[C@@H]1CCCCO[C@@H](CN(C)C(=O)C2CCCCC2)[C@H](C)CN([C@@H](C)CO)C(=O)c2cc(NC(=O)Nc3cccc4ccccc34)ccc2O1 | inactive |
| O=C(C[C@@H]1CC[C@H]2[C@@H](COC[C@@H](O)CN2C(=O)Nc2ccc(Cl)c(Cl)c2)O1)NCc1ccc(Cl)c(Cl)c1 | inactive |
| N#CC(c1ccc(Cl)cc1)c1c(Cl)cc(-n2ncc(=O)[nH]c2=O)cc1Cl (stereo not given) | active |
| CCCCCCCCCCCCC[N+](C)(C)Cc1ccccc1.O.[Cl-] | inactive |
| CO[C@@H]1CN(C)C(=O)c2cc(NC(=O)C3CCCC3)ccc2OC[C@@H](C)N(C(=O)Nc2ccc(C(F)(F)F)cc2)C[C@H]1C | inactive |
| Cn1c(=O)sn(-c2ccccc2)c1=O | inactive |
| CNC[C@H]1Oc2ccc(NS(=O)(=O)c3cn(C)cn3)cc2CC(=O)N([C@H](C)CO)C[C@@H]1C | inactive |
| CC1CN(c2c(F)c(F)c3c(=O)c(C(=O)O)cn(C4CC4)c3c2F)CC(C)N1 (stereo not given) | active |
| CN(Cc1ccccc1)C(=O)[C@H](Cc1ccc2ccccc2c1)NC(=O)[C@@H]1CCCN1C(=O)Nc1ccccc1[N+](=O)[O-] | inactive |
| CN(C)CCOC(=O)COc1ccc(Cl)cc1.Cl | inactive |
| O=[N+]([O-])c1cncn1CCN1CCOCC1 | inactive |
| COc1ccc2ccccc2c1-c1c(OC)ccc2ccccc12 | inactive |
| C[C@H](CO)N1C[C@H](C)[C@H](CN(C)Cc2ccc(-c3ccccc3)cc2)Oc2c(NC(=O)NC3CCCCC3)cccc2C1=O | inactive |
| COc1ccc(/C=C/CN2CCC(C(=O)N[C@@H](c3ccc(F)cc3)c3ccc4ccccc4n3)CC2)cc1 | inactive |
| C[C@@H]1CCCCO[C@H](CN(C)C(=O)CCCN(C)C)[C@H](C)CN([C@@H](C)CO)C(=O)c2cc(NC(=O)Nc3cccc4ccccc34)ccc2O1 | inactive |
| Cc1noc(C)c1S(=O)(=O)Nc1cccc2c1O[C@@H](CN(C)S(=O)(=O)c1ccccc1)[C@@H](C)CN([C@H](C)CO)C2=O | inactive |
| COc1ccc(C=CC(=O)c2ccc(O)cc2O)cc1 | inactive |
| Cc1ccc(S(=O)(=O)Nc2ccc3c(c2)C(=O)N([C@@H](C)CO)C[C@@H](C)[C@@H](CN(C)C(=O)Nc2ccc(F)cc2)OCCCC[C@H](C)O3)cc1 | inactive |

| SMILES | growth inhibition call |
| --- | --- |
| C[C@H](CO)N1C[C@H](C)[C@@H](CN(C)S(=O)(=O)c2cn(C)cn2)OCCCC[C@H](C)Oc2ccc(NC(=O)Nc3ccc(C(F)(F)F)cc3)cc2C1=O | inactive |
| NCCNc1cccc2ccccc12 | inactive |
| CC[C@@H](C)SSc1ncc[nH]1 | active |
| CO[C@@H]1CN(C)C(=O)c2cc(NS(C)(=O)=O)ccc2OC[C@@H](C)N(C(=O)C2CCCCC2)C[C@@H]1C | inactive |
| CN1C=C(C(=O)OCCS(C)(=O)=O)C(C(=O)OCCS(C)(=O)=O)=CC(CCCO)=C[C@@H]1C1CC1 | inactive |
| C[N+](C)(C)CCCCCCNC(=O)[C@H]1C[C@H]2C(=O)N[C@@H](CCCC[N+](C)(C)C)C(=O)N2[C@H]1c1ccc(O)cc1 | inactive |
| COc1ccc(S(=O)(=O)N(C)C[C@@H]2Oc3c(NC(=O)C4CCOCC4)cccc3C(=O)N([C@H](C)CO)C[C@H]2C)cc1 | inactive |
| COc1ccc(NC(=O)N(C)C[C@@H]2Oc3c(NS(C)(=O)=O)cccc3C(=O)N([C@H](C)CO)C[C@H]2C)cc1 | inactive |
| C[C@@H]1CN([C@H](C)CO)C(=O)c2cc(NS(=O)(=O)c3ccccc3)ccc2O[C@@H](C)CCCCO[C@H]1CN(C)C(=O)NC1CCCCC1 | inactive |
| O=C(Nc1ccc(Br)cc1)c1ccc(N2C(=O)c3ccc(C(=O)Nc4ccc(Br)cc4)cc3C2=O)cc1 | inactive |
| C[C@@H]1CN([C@H](C)CO)C(=O)Cc2cc(NS(=O)(=O)c3cn(C)cn3)ccc2O[C@H]1CN(C)S(=O)(=O)c1ccccc1 | inactive |
| C[C@H](CO)N1C[C@H](C)[C@@H](CN(C)C(=O)NC2CCCCC2)Oc2ccc(NC(=O)Nc3cccc4ccccc34)cc2C1=O | inactive |
| NC(=O)N/N=C/c1ccc([N+](=O)[O-])o1 | active |
| C[C@@H]1O[C@@H](O[C@H]2[C@H](Oc3cc(O)c4c(c3)O[C@H](c3ccc(O)cc3)CC4=O)O[C@H](CO)[C@@H](O)[C@@H]2O)[C@H](O)[C@H](O)[C@H]1O | inactive |
| C[C@H]1CN([C@@H](C)CO)C(=O)c2cccc(NC(=O)Nc3cccc4ccccc34)c2O[C@@H]1CN(C)C(=O)Nc1cccc2ccccc12 | inactive |
| O=C(C[C@@H]1CC[C@H]2[C@@H](COC[C@H](O)CN2C(=O)Nc2ccc(Cl)c(Cl)c2)O1)NCc1ccncc1 | active |
| C[C@@H]1CN([C@@H](C)CO)C(=O)c2ccccc2-c2ccccc2CO[C@@H]1CN(C)Cc1ccccc1C(F)(F)F | inactive |
| O=C(C[C@@H]1CC[C@H]2[C@@H](COC[C@@H](O)CN2C(=O)Nc2ccc(Cl)cc2)O1)NCCc1ccncc1 | inactive |
| CC(=O)c1c(C)nn(CC(=O)O)c1C | inactive |
